Assay [1] is described as follows: Quantitative High-Throughput drug screen in 47 multiple myeloma cell lines against the NCATS MIPE library collection: PE2_PLB cell viability assay (AID 1919869). Further: nearly all actives have a fitted effect of over 35% in size. Summed up:
(§1)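 ATP-based CellTiter-Glo luminescence after 48 h drug exposure (37 °C, 5% CO2) of 500 myeloma cells per well. DMSO-only wells set 100% viability, media-only wells 0%; MIPE 4.0 library added by pin tool.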

Assay [2] in a line: Quantitative High-Throughput drug screen in 47 multiple myeloma cell lines against the NCATS MIPE library collection: PCM6_Riken cell viability assay (AID 1919870). Further: nearly all actives have a fitted effect of over 30% in size. Summed up: as §1
A short description of assay [3]: Quantitative High-Throughput drug screen in 47 multiple myeloma cell lines against the NCATS MIPE library collection: RPMI8226_ATCC cell viability assay (AID 1919871). Further: nearly all actives have a fitted effect of over 30% in size. An outline of the steps:
as §1

Assay [4] is described as follows: Quantitative High-Throughput drug screen in 47 multiple myeloma cell lines against the NCATS MIPE library collection: OPM2_DSMZ cell viability assay (AID 1919872). Further: nearly all actives have a fitted effect of over 30% in size. An outline of the steps:
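Viability readout: CellTiter-Glo luminescence following 5 min room-temperature incubation with reagent. Prior exposure: 48 h, 37C, humidified 5% CO2, 500 cells per well.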

Assay [5] can be described thus: Quantitative High-Throughput drug screen in 47 multiple myeloma cell lines against the NCATS MIPE library collection: KMS11_JCRBsus cell viability assay (AID 1919873). Further: nearly all actives have a fitted effect of over 50% in size. Summed up: as §1
Assay [6] can be described thus: Quantitative High-Throughput drug screen in 47 multiple myeloma cell lines against the NCATS MIPE library collection: KMS28BM_JCRB cell viability assay (AID 1919874). Further: nearly all actives have a fitted effect of over 35% in size. An outline of the steps:
as §1

A short description of assay [7]: qHTS drug screen for cell cycle checkpoint inhibitors in PARPi-resistant BRCA-mutant ovarian cancer cell lines. (AID 1963452; calls by dose curve). To be noted: PEO1/OlaR viability, CellTiter-Glo luminescence, 96 h; for Z-AUC: stronger effect = lower value. Summed up:
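PEO1, PEO4 and PEO1/OlaR ovarian cancer cells, 600 per well, exposed 96 h at 37C to a dilution series. Viability read by CellTiter-Glo luminescence, normalized to DMSO and empty wells; activity summarized as Z-AUC.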
On the technique in general: Quantitative high-throughput screening tests each substance at several concentrations.

Assay [8] in a line: qHTS for identification of novel therapeutic agents for treatment of microphthalmiaassociated transcription factor (MiT) renal cell carcinoma (RCC) (AID 1963991; calls by dose curve). The following applies: CellTiter-Glo, 48 h; for Potency: active = Z-AUC below -0.8 in all three lines; for z-score: stronger effect = lower value. Summed up:
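Three TFE3-fusion RCC cell lines (UOK109, UOK124, UOK145), 500 cells/well, were exposed to the 1912-compound MIPE 4.0 library for 48 hours at 37 C. Viability was read by CellTiter-Glo luminescence, normalised to DMSO (100%) and empty wells (0%), with 11-concentration curve fits.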

[9] abbreviates: measured here: PEO1 parental Z-AUC.
The mark [10] stands for this setting: TFE3-RCC UOK109 viability, measured here: UOK109 Z-AUC.
[11] abbreviates: TFE3-RCC viability, measured here: UOK124 Z-AUC.
[12] abbreviates: TFE3-RCC viability, measured here: UOK145 Z-AUC.

Results filed as inconclusive are left out. The source made the active and inactive calls. Unless noted, the call rests on the fitted dose curve; in most records, active means well fitted cell-killing curve with a large enough effect; inconclusive means small, poorly fitted or top-dose-only effect, or effect the other way; inactive means no such curve, though single readings can be large or run the other way.
Potency means the concentration at half of the fitted maximal effect.

Regarding `COc1cc2c(NC3CCN(C(C)C)CC3)nc(C3CCCCC3)nc2cc1OCCCN1CCCC1`, the Potency in assay [1] is 5260 nM (active); in assay [2] it was 3320 nM (active); in assay [3] it was 6620 nM (active); in assay [4], 7430 nM (active); in assay [5], 8330 nM (active); in assay [6], 14800 nM (active). Besides, the values for the Z-AUC in assay [7], in assay [7] (setting [9]) and in assay [7] (measured here: PEO4 Z-AUC) were 0.841 (inactive), 0.768 and 0.938, respectively.

Turning to `CN1CCN(Cc2ccc(NC(=O)Nc3ccc(Oc4cc(NC(=O)C5CC5)ncn4)cc3)cc2C(F)(F)F)CC1`, the Potency is 148 nM (active) in assay [1]; 105 nM (active) in assay [2]; 418 nM (active) in assay [3]; 526 nM (active) in assay [4]; 235 nM (active) in assay [5]; 209 nM (active) in assay [6]. Further, the Z-AUC in assay [7] is -1.5 (inactive); in assay [7] (setting [9]), -2.15; in assay [7] (measured here: PEO4 Z-AUC), -1.93.

On to `C=CC(=O)Nc1cc2c(Nc3ccc(F)c(Cl)c3)ncnc2cc1C#CC(C)(C)N1CCN(C)CC1`, for which the Potency is 1050 nM (active) in assay [1]; 662 nM (active) in assay [2]; 6620 nM (active) in assay [3]; 10500 nM (active) in assay [4]; 1320 nM (active) in assay [5]; 469 nM (active) in assay [6]. Besides, in assay [8] (TFE3-RCC UOK109 viability), the Potency was 14800 nM (active). The figures for the Z-AUC in assay [7], in assay [7] (setting [9]) and in assay [7] (measured here: PEO4 Z-AUC) were -0.203 (inactive), -0.15 and -0.45, respectively. The z-score was -2.39 in assay [8] (setting [10]), -1.76 in assay [8] (setting [11]) and -1.33 in assay [8] (setting [12]).

With `O=C(Nc1cn[nH]c1-c1nc2ccc(CN3CCOCC3)cc2[nH]1)NC1CC1`, the Potency in assay [1] is 935 nM (active); in assay [2] it was 2640 nM (active); in assay [3], 10500 nM (active); in assay [4], 4690 nM (active); in assay [5] it was 1320 nM (active); in assay [6], 1050 nM (active). Further, the Potency in assay [7] is 871 nM (active). The Z-AUC in assay [7] (setting [9]) is -1.15; in assay [7] (measured here: PEO4 Z-AUC), -1.9.

`O=C(NC1CCNCC1)c1[nH]ncc1NC(=O)c1c(Cl)cccc1Cl`: the Potency in assay [1] was 833 nM (active); in assay [2], 166 nM (active); in assay [3], 1050 nM (active); in assay [4], 526 nM (active); in assay [5], 332 nM (active); in assay [6], 264 nM (active). In addition, the Potency in assay [7] is 977 nM (active). For the same compound, the values for the Z-AUC in assay [7] (setting [9]) and in assay [7] (measured here: PEO4 Z-AUC) were -1.49 and -1.05, respectively.

Consider `COCCn1c2c([n+](Cc3cnccn3)c1C)C(=O)c1ccccc1C2=O`, for which the Potency in assay [1] is 18.7 nM (active); in assay [2] it was 23.5 nM (active); in assay [3], 23.5 nM (active); in assay [4], 59 nM (active); in assay [5], 13.2 nM (active); in assay [6], 14.8 nM (active). Also, the Potency in assay [7] was 49 nM (active); in assay [8] (TFE3-RCC UOK109 viability), 83.3 nM (active). The Z-AUC in assay [7] (setting [9]) is -3.26; in assay [7] (measured here: PEO4 Z-AUC), -3.48. The results for the z-score in assay [8] (setting [10]), in assay [8] (setting [11]) and in assay [8] (setting [12]) were -3.55, -3.42 and -3.23, respectively.

Take `C=CC(=O)Nc1cc2c(Nc3ccc(F)c(Cl)c3)ncnc2cc1OCCCN1CCOCC1`: the Potency is 1870 nM (active) in assay [1]; 1480 nM (active) in assay [2]; 20900 nM (active) in assay [3]; 20900 nM (active) in assay [4]; 9350 nM (active) in assay [5]; 5260 nM (active) in assay [6]. Further, the Z-AUC is -0.343 (inactive) in assay [7], -0.823 in assay [7] (setting [9]) and -1.15 in assay [7] (measured here: PEO4 Z-AUC).

As for `CC(C)c1cc(-c2n[nH]c(=O)n2-c2ccc3c(ccn3C)c2)c(O)cc1O`, the Potency was 37.2 nM (active) in assay [1]; 23.5 nM (active) in assay [2]; 37.2 nM (active) in assay [3]; 41.8 nM (active) in assay [4]; 16.6 nM (active) in assay [5]; 41.8 nM (active) in assay [6]. Also, in assay [8] (TFE3-RCC UOK109 viability), the Potency is 74.3 nM (active). Moreover, the Z-AUC was -0.89 (inactive) in assay [7], -1.07 in assay [7] (setting [9]) and 0.105 in assay [7] (measured here: PEO4 Z-AUC). In addition, the values for the z-score in assay [8] (setting [10]), in assay [8] (setting [11]) and in assay [8] (setting [12]) were -1.34, -0.923 and -1.27, respectively.

For `CC(C)(O)c1cc2nc(-c3cnc(N)nc3)nc(N3CCOCC3)c2s1`, the Potency in assay [1] is 105 nM (active); in assay [2], 743 nM (active); in assay [3], 46.9 nM (active); in assay [4], 187 nM (active); in assay [5] it was 18.7 nM (active); in assay [6], 66.2 nM (active). For the same compound, the Potency in assay [8] (TFE3-RCC UOK109 viability) was 33.2 nM (active). Further, the Z-AUC in assay [7] was -1.37 (inactive); in assay [7] (setting [9]) it was -1.91; in assay [7] (measured here: PEO4 Z-AUC), -1.8. The z-score was -2.49 in assay [8] (setting [10]), -0.824 in assay [8] (setting [11]) and -2.51 in assay [8] (setting [12]).

`CC(=O)Nc1nc(C)c(-c2ccc(Cl)c(S(=O)(=O)NCCO)c2)s1`: the Potency in assay [1] was 4690 nM (active); in assay [2] it was 4690 nM (active); in assay [3] it was 16600 nM (active); in assay [4] it was 14800 nM (active); in assay [5], 5260 nM (active); in assay [6] it was 18700 nM (active). The Z-AUC in assay [7] is -1.67 (inactive); in assay [7] (setting [9]) it was -0.921; in assay [7] (measured here: PEO4 Z-AUC) it was -1.08.

As for `COc1cc2c(Oc3ccc(NC(=O)C4(C(=O)Nc5ccc(F)cc5)CC4)cc3F)ccnc2cc1OCCCN1CCOCC1`, the Potency is 8330 nM (active) in assay [1]; 10500 nM (active) in assay [2]; 13200 nM (active) in assay [3]; 4180 nM (active) in assay [4]; 1180 nM (active) in assay [5]; 3320 nM (active) in assay [6]. Moreover, the figures for the Z-AUC in assay [7], in assay [7] (setting [9]) and in assay [7] (measured here: PEO4 Z-AUC) were -0.782 (inactive), -0.246 and -0.374, respectively.

As to `Nc1cc(C(F)(F)F)c(-c2cc(N3CCOCC3)nc(N3CCOCC3)n2)cn1`, the Potency in assay [1] is 935 nM (active); in assay [2], 1480 nM (active); in assay [3], 526 nM (active); in assay [4], 2640 nM (active); in assay [5], 66.2 nM (active); in assay [6], 41.8 nM (active). Moreover, the Potency in assay [8] (TFE3-RCC UOK109 viability) is 662 nM (active). Further, the Z-AUC in assay [7] is -2.03 (inactive); in assay [7] (setting [9]) it was -1.2; in assay [7] (measured here: PEO4 Z-AUC) it was -0.609. The figures for the z-score in assay [8] (setting [10]), in assay [8] (setting [11]) and in assay [8] (setting [12]) were -0.856, -0.844 and -1.62, respectively.

In the case of `CC(C)c1cnn2c(NCc3ccccc3)cc(N[C@@H](CO)[C@H](O)CO)nc12`, the Potency in assay [1] was 235 nM (active); in assay [2] it was 93.5 nM (active); in assay [3] it was 332 nM (active); in assay [4], 332 nM (active); in assay [5], 148 nM (active); in assay [6], 296 nM (active). For the same compound, the Potency in assay [8] (TFE3-RCC UOK109 viability) is 372 nM (active). Moreover, the results for the Z-AUC in assay [7], in assay [7] (setting [9]) and in assay [7] (measured here: PEO4 Z-AUC) were -1.87 (inactive), -1.92 and -1.77, respectively. The results for the z-score in assay [8] (setting [10]), in assay [8] (setting [11]) and in assay [8] (setting [12]) were -1.04, -0.933 and -1.84, respectively.

The values are drawn from PubChem BioAssay (NCATS).
